# Reference: PubChem BioAssay (NCATS)
# Inconclusive results are not listed. A number with no mark means an inactive call. The source made the active and inactive calls. Calls come from the whole dose curve; as a rule, active = well fitted curve in the direction sought with a large enough effect; inconclusive = small, poorly fitted or top-dose-only effect, or another doubt; inactive = no such curve, though single readings can be large; an effect the other way counts as inactive or inconclusive.
# Legend:
# [1] = Viability qHTS for spleen associated tyrosine kinase inhibitor (SYKi) naive MV4-11 cells (AID 1963823); note: nearly all actives have a fitted effect of over 40% in size; note: potency is the fitted concentration of half-maximal effect
# Method in brief: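 qHTS, SYK inhibitor-naive MV4-11; 500 cells/well; 72 hr compound exposure, 37 C; CellTiter-Glo added, 10 min RT; luminescence read.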
# [2] = Viability qHTS for spleen associated tyrosine kinase inhibitor (SYKi) drug resistant MV4-11 cells (AID 1963824); note: nearly all actives have a fitted effect of over 35% in size; note: potency is the fitted concentration of half-maximal effect
# Method in brief: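 SYK-inhibitor-resistant MV4-11 AML cells were seeded at 500 per well onto compound and cultured 72 hours (37 °C, 5% CO2). CellTiter-Glo was then added, and after 10 min at room temperature, luminescence gave viability.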
# [3] = Quantitative highthroughput screen to assess conditional lethalithy of NOMO1 cells grown in RPMI1640 with untreated serum (RPMI+s) (AID 1963876);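 note: 100% = DMSO wells and 0% = empty wells without cells; nearly all actives have a fitted effect of over 35% in size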
# Method in brief: (§1)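 Each medium arm—HPLM with 10% dialyzed FBS, or RPMI1640 with 5 mM glucose and 10% untreated or dialyzed FBS—was screened against an 11-point, 3-fold compound titration for 48 h at 37 °C, with CellTiter-Glo luminescence as endpoint.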
# [4] = Quantitative highthroughput screen to assess conditional lethalithy of NOMO1 cells grown in RPMI1640 with dialyzed fetal bovine serum (RPMI+ds) (AID 1963877);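 note: series mostly up to about 46 µM; 100% = DMSO control wells and 0% = empty wells; nearly all actives have a fitted effect of over 30% in size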
# Method in brief: as §1
# [5] = Quantitative highthroughput screen to assess conditional lethalithy of NOMO1 cells grown in Human Plasma-Like Medium with dialyzed fetal bovine serum (HPLM+ds) (AID 1963878);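 note: 100% = DMSO wells and 0% = empty wells on each plate; nearly all actives have a fitted effect of over 35% in size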
# Method in brief: as §1
# [6] = Quantitative highthroughput screen to assess conditional lethalithy of P12 Ichikawa cells grown in Human Plasma-Like Medium with dialyzed fetal bovine serum (HPLM+ds) (AID 1963879); conditions: Potency: viability; note: series mostly up to about 46 µM; nearly all actives have a fitted effect of over 35% in size
# Method in brief: as §1
# [7] = Quantitative highthroughput screen to assess conditional lethalithy of P12 Ichikawa cells grown in RPMI1640 with dialyzed fetal bovine serum (RPMI+ds) (AID 1963880); conditions: Potency: P12-Ichikawa viability
# Method in brief: as §1
# [8] = Quantitative highthroughput screen to assess conditional lethalithy of P12 Ichikawa cells grown in RPMI1640 with untreated serum (RPMI+s) (AID 1963881); conditions: Potency: viability
# Method in brief: as §1
# [9] = Quantitative highthroughput screen to assess conditional lethalithy of SEM cells grown in Human Plasma-Like Medium with dialyzed fetal bovine serum (HPLM+ds) (AID 1963882)
# Method in brief: as §1
# [10] = Quantitative highthroughput screen to assess conditional lethalithy of SEM cells grown in RPMI1640 with unreated serum (RPMI+s) (AID 1963883)
# Method in brief: as §1
# [11] = Quantitative highthroughput screen to assess conditional lethalithy of SEM cells grown in RPMI1640 with dialyzed fetal bovine serum (RPMI+ds) (AID 1963884)
# Method in brief: as §1
compound,measurement,setting,value
C[C@@H]1O[C@@H](O[C@H]2[C@H](O[C@H]3[C@H](O[C@H]4CC[C@@]5(C=O)C(CC[C@]6(C)C5CC=C5C7CC(C)(C)C[C@@H](O)[C@]7(C)CC[C@]56C)C4(C)C)O[C@H](C(=O)O)[C@@H](O)[C@@H]3O)OC[C@@H](O)[C@@H]2O)[C@H](O)[C@H](O)[C@H]1O (some centres not stated),viability (% of control),[1],85.7% [at 9.25 µM]
same,"viability, % of control",[2],103% [at 9.25 µM]
C=C1CC[C@@H]2[C@](C)(CO)[C@H](O)CC[C@@]2(C)[C@@H]1/C=C/C1=CCOC1=O,Potency,[1],inactive
same,Potency,[2],inactive
CC(=O)N[C@H]1[C@H](O[C@H]2CC[C@@]3(C)C(CC[C@]4(C)C3CC=C3[C@@H]5CC(C)(C)CC[C@]5(C(=O)OC5OCC(O)C(O)C5O)CC[C@]34C)C2(C)C)O[C@H](COC2OC(C)C(O)C(OC3OC(C)C(O)C(O)C3O)C2O)[C@@H](O)[C@@H]1O (some centres not stated),viability (% of control),[1],83.4% [at 9.25 µM]
same,"viability, % of control",[2],87% [at 9.25 µM]
COC1=CC(=O)O[C@@H](/C=C/c2ccccc2)[C@@H]1O,Potency,[1],inactive
same,Potency,[2],inactive
Cc1[nH]c2ccccc2c1C1=C(NCCc2ccc(F)cc2)C(=O)N(C)C1=O,Potency,[1],16.4 µM (active)
same,Potency,[2],11.6 µM (active)
CCNC(=O)c1noc(-c2cc(Cl)c(O)cc2O)c1-c1ccc(OC)cc1,Potency,[1],0.0326 µM (active)
same,Potency,[2],0.058 µM (active)
COc1c2ccoc2nc2c(OC)c(O[C@@H]3O[C@@H](C)[C@H](O)[C@@H](O[C@@H]4O[C@H](CO)[C@@H](O)[C@H](O)[C@H]4O)[C@H]3OC(C)=O)ccc12,Potency,[1],inactive
same,Potency,[2],inactive
CC(C)(N)c1cc(C(=O)N[C@@H]2CCc3ccc(Oc4ccnc5c4CCC(=O)N5)cc3C2)cc(C(F)(F)F)c1,Potency,[1],0.92 µM (active)
same,Potency,[2],1.3 µM (active)
CCOC(=O)[C@@H](N)Cc1ccc(-c2cc(O[C@H](c3ccc(Cl)cc3-n3ccc(C)n3)C(F)(F)F)nc(N)n2)cc1,Potency,[1],8.33 µM (active)
same,Potency,[2],4.17 µM (active)
O=C(CCc1nnc2n(Cc3ccc(Cl)cc3)c(=O)c3ccccc3n12)NCCC1=CCCCC1,Potency,[1],inactive
same,Potency,[2],inactive
C=C1CC[C@@H]2[C@](C)(CO)[C@H](O)CC[C@@]2(C)[C@@H]1C/C=C1/C(=O)OCC1O (some centres not stated),Potency,[1],2.91 µM (active)
same,Potency,[2],3.26 µM (active)
CCC(=O)OCC(=O)[C@@]1(OC(=O)CC)[C@@H](C)C[C@H]2[C@@H]3CCC4=CC(=O)C=C[C@]4(C)[C@@]3(F)[C@@H](O)C[C@@]21C,Potency,[1],18.4 µM (active)
same,Potency,[2],20.6 µM (active)
CC1(C)C(=O)N2c3ccccc3C(O)(CC(C(=O)O)n3cnc4ccccc4c3=O)C2N1O (configuration not stated),Potency,[1],inactive
same,Potency,[2],0.252 µM (active)
COc1cccc([C@@H](C)NCCCc2ccccc2Cl)c1,Potency,[1],14.8 µM (active)
same,Potency,[2],14.8 µM (active)
same,Potency,[3],inactive
same,Potency,[4],inactive
same,Potency,[5],inactive
same,Potency,[6],inactive
same,Potency,[7],inactive
same,Potency,[8],inactive
same,Potency,[9],inactive
same,Potency,[10],inactive
same,Potency,[11],inactive
